Among the data in PubChem BioAssay (NCI) are growth values, retold here.

Some test systems named below: HCT-15 colon; HT29 colon; SNB-75 CNS; SNB-19 CNS; U251 CNS; PC-3 prostate; SK-MEL-5 melanoma; UACC-62 melanoma; LOX IMVI melanoma; SK-MEL-28 melanoma; SK-MEL-2 melanoma; EKVX NSCLC; SN12C renal; UO-31 renal; TK-10 renal; ACHN renal; CAKI-1 renal; A498 renal; CCRF-CEM leukemia; MOLT-4 leukemia.
What all share (assay): NCI-60 one-dose screen, 48 h (100 = growth as untreated, 0 = no growth, -100 = all killed)
Common to all, as to conditions: 10 µM

Compounds without any hit were thinned out: in the full panel of roughly 83,000, 20% have a hit.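 Results are percent growth after 48 hours of single-concentration exposure. 100 means growth as in untreated cells, lower positive values show inhibition; negative values down to -100 show cell death.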 A number with no mark means an inactive call. Activity calls are given as the source filed them. Rule for the calls: active = growth percent below 10; inactive = the rest.

`CCCCSc1nc(Nc2ccc(/C(C)=N/NC(N)=S)cc2)c(C#N)c(-c2ccc(F)cc2)n1`: the growth in the assay with HCT-15 colon is 62.7%; with HT29 colon it was 60.3%; in the assay with SNB-75 CNS it was 53.5%; in the assay with SNB-19 CNS, 20.7%; with U251 CNS, 7.7% (active); with PC-3 prostate it was 28.6%. Further, the growth is 75% in the assay on SK-MEL-5 melanoma; 49.3% in the assay on UACC-62 melanoma; 6.74% (active) in the assay with LOX IMVI melanoma; 64% in the assay on SK-MEL-28 melanoma; 72.9% in the assay on SK-MEL-2 melanoma; 57.5% in the assay with EKVX NSCLC. Further, the growth is 29.2% with SN12C renal; 19.6% in the assay on UO-31 renal; 46% in the assay on TK-10 renal; 14.5% in the assay on ACHN renal; 45.2% with CAKI-1 renal; 63.1% with A498 renal. Further, the growth was 55.3% with CCRF-CEM leukemia and 63.6% in the assay on MOLT-4 leukemia.
As for `CCCn1c(=O)c2[nH]c(-c3ccc(OCc4nc5ccc(C)cc5[nH]4)cc3)nc2n(CCC)c1=O`, the growth is 23.5% in the assay on HCT-15 colon; 38.7% with HT29 colon; -38.1% (active) in the assay on SNB-75 CNS; 34% with SNB-19 CNS; 6.38% (active) in the assay on U251 CNS; 39.2% with PC-3 prostate. The growth was 12.8% in the assay on SK-MEL-5 melanoma; 2.25% (active) in the assay on UACC-62 melanoma; -20.3% (active) in the assay on LOX IMVI melanoma; 39.9% with SK-MEL-28 melanoma; 52.1% in the assay on SK-MEL-2 melanoma; 9.33% (active) in the assay on EKVX NSCLC. The growth is -5.67% (active) in the assay with SN12C renal; -91% (active) in the assay on UO-31 renal; -51.8% (active) with TK-10 renal; -88.2% (active) in the assay on ACHN renal; 6.1% (active) with CAKI-1 renal; -79.8% (active) with A498 renal. Moreover, the values for the growth in the assay on CCRF-CEM leukemia and in the assay with MOLT-4 leukemia were 46.8% and 15.2%, respectively.
As for `CO[C@@H]1CSSC1Cn1nc(-c2ccc(Oc3ccccc3)cc2)c2c(N)ncnc21` (stereo not given in full), the growth in the assay with HCT-15 colon was 37.2%; in the assay on HT29 colon, 28.5%; with SNB-75 CNS, 97.9%; in the assay with SNB-19 CNS, 69.1%; in the assay on U251 CNS, 49.5%; with PC-3 prostate it was 43.6%. In addition, the growth is 7.95% (active) with SK-MEL-5 melanoma; -53.9% (active) with UACC-62 melanoma; 39.4% in the assay with LOX IMVI melanoma; -34.4% (active) in the assay with SK-MEL-28 melanoma; 27.2% with SK-MEL-2 melanoma; 25.3% with EKVX NSCLC. For the same compound, the growth with SN12C renal is 60.6%; in the assay with UO-31 renal it was 21.3%; in the assay with TK-10 renal it was 20.3%; in the assay on ACHN renal, 40.4%; in the assay on CAKI-1 renal, 32.4%; in the assay on A498 renal, 80.8%. In addition, the growth was -8.26% (active) in the assay with CCRF-CEM leukemia and -16.6% (active) in the assay on MOLT-4 leukemia.
For `CCOC(=O)N/C(=C1/OCCN1C)[P+](c1ccccc1)(c1ccccc1)c1ccccc1`, the growth with HCT-15 colon was 98.5%; in the assay with HT29 colon it was 60.3%; in the assay with SNB-75 CNS it was 84.3%; with SNB-19 CNS, 71.6%; with U251 CNS, 66.3%; in the assay with PC-3 prostate it was 50.5%. In addition, the growth is 82.8% with SK-MEL-5 melanoma; 51% in the assay with UACC-62 melanoma; 57.5% with LOX IMVI melanoma; 61.3% in the assay on SK-MEL-28 melanoma; 79.9% with SK-MEL-2 melanoma; 64.3% in the assay with EKVX NSCLC. For the same compound, the growth is 76.6% with SN12C renal; 87.2% in the assay on UO-31 renal; 92.1% in the assay with TK-10 renal; 107% in the assay with ACHN renal; 102% in the assay with CAKI-1 renal; 115% in the assay on A498 renal. In addition, the figures for the growth in the assay on CCRF-CEM leukemia and with MOLT-4 leukemia were 67.5% and 83.7%, respectively.
Regarding `O=C1NC(=NC23CC4CC(CC(C4)C2)C3)N/C1=C\c1ccc2ncoc2c1`, the growth in the assay with HCT-15 colon was 0.0072% (active); in the assay with HT29 colon, 4.66% (active); with SNB-75 CNS, -8.6% (active); in the assay on SNB-19 CNS, 6.88% (active); in the assay on U251 CNS it was 10%; in the assay with PC-3 prostate, 5.37% (active). The growth is 1.95% (active) in the assay on SK-MEL-5 melanoma; -71.4% (active) in the assay on UACC-62 melanoma; 0.372% (active) in the assay on LOX IMVI melanoma; -18.6% (active) in the assay with SK-MEL-28 melanoma; -92.4% (active) with SK-MEL-2 melanoma; -14% (active) with EKVX NSCLC. For the same compound, the growth with SN12C renal was 2.78% (active); in the assay on UO-31 renal it was 1.68% (active); in the assay with TK-10 renal, 24.2%; with ACHN renal, -10.4% (active); in the assay on CAKI-1 renal, 7.48% (active); with A498 renal, -5.36% (active). For the same compound, the growth was -6.48% (active) in the assay with CCRF-CEM leukemia and 10.6% with MOLT-4 leukemia.
`CN1CCN(Cc2ccc(NC(=O)c3cncc(C#Cc4cnc5ccc(N[C@@H]6CCOC6)nn45)c3)cc2C(F)(F)F)CC1`: the growth is -85.6% (active) in the assay on HCT-15 colon; -44.4% (active) with HT29 colon; -96.1% (active) with SNB-75 CNS; -100% (active) in the assay with SNB-19 CNS; -82.3% (active) in the assay on U251 CNS; -46.9% (active) in the assay with PC-3 prostate. Also, the growth in the assay on SK-MEL-5 melanoma is -100% (active); in the assay with UACC-62 melanoma, -90% (active); in the assay on LOX IMVI melanoma, -100% (active); in the assay on SK-MEL-28 melanoma it was -95.3% (active); in the assay with SK-MEL-2 melanoma it was -94.3% (active); in the assay with EKVX NSCLC, -99.6% (active). Besides, the growth with SN12C renal is -98.6% (active); in the assay with UO-31 renal, -98.6% (active); in the assay on TK-10 renal, -82.2% (active); in the assay with ACHN renal, -100% (active); with CAKI-1 renal, -98.1% (active); in the assay on A498 renal it was -97.6% (active). The growth was -4.84% (active) in the assay on CCRF-CEM leukemia and -19% (active) in the assay with MOLT-4 leukemia.
As for `COc1ccc([C@H]2C(C(=O)c3ccc(Cl)cc3)C3(N[C@@H]2c2ccccc2)C(=O)Nc2ccc(Cl)cc23)cc1` (stereo not given in full), the growth was -23% (active) in the assay with HCT-15 colon; -50.8% (active) in the assay on HT29 colon; 35.8% in the assay on SNB-75 CNS; 16% with SNB-19 CNS; -33.9% (active) with U251 CNS; 18.1% in the assay on PC-3 prostate. Besides, the growth in the assay with SK-MEL-5 melanoma is 4.07% (active); with UACC-62 melanoma it was -63.1% (active); with LOX IMVI melanoma, -100% (active); in the assay with SK-MEL-28 melanoma, 4.54% (active); with SK-MEL-2 melanoma it was -65.5% (active); in the assay on EKVX NSCLC, 4.5% (active). Further, the growth in the assay on SN12C renal was -86.5% (active); in the assay on UO-31 renal, -1.98% (active); with TK-10 renal, 9.59% (active); in the assay with ACHN renal, 1.5% (active); in the assay on CAKI-1 renal, 4.6% (active); with A498 renal, 10.4%. Moreover, the growth in the assay with CCRF-CEM leukemia is 21.9%; in the assay on MOLT-4 leukemia it was 12.1%.
`O=C(CNc1nc(-c2ccccc2)cs1)Nc1ccc(Cl)cc1`: the growth is -85.4% (active) in the assay on HCT-15 colon; -51% (active) in the assay on HT29 colon; -44.9% (active) with SNB-75 CNS; -100% (active) in the assay with SNB-19 CNS; -87.3% (active) in the assay with U251 CNS; -40% (active) with PC-3 prostate. Also, the growth with SK-MEL-5 melanoma was -96.9% (active); in the assay on UACC-62 melanoma it was -92.4% (active); in the assay with LOX IMVI melanoma, -90.5% (active); in the assay on SK-MEL-28 melanoma, -96.2% (active); with SK-MEL-2 melanoma, -84.1% (active); in the assay on EKVX NSCLC, -95.3% (active). Further, the growth with SN12C renal was -97.2% (active); in the assay with UO-31 renal it was -99.8% (active); with TK-10 renal it was -93.9% (active); with ACHN renal, -100% (active); with CAKI-1 renal it was -82.4% (active); with A498 renal, -93.4% (active). In addition, the growth in the assay on CCRF-CEM leukemia is 12.3%; in the assay on MOLT-4 leukemia, -26.5% (active).
